A number with no mark means an inactive call. For some assays here: Measured potencies and affinities stand elsewhere. The source made the active and inactive calls. Unless noted, the rule behind the calls is not given here.
Experiments:
[1] = antimalarial activity against Dd2 strain (AID 2302;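 active = growth inhibition above 50% at the single 2 µM test dose, taken to imply half-maximal potency below 2 µM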;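 note: 0% = DMSO untreated growth and 100% = chloroquine plus artemisinin killed control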); conditions: P. falciparum Dd2 in RBCs, LDH growth readout, 72 h; at 2 µM; stronger effect = higher value
[2] = human hepatoma cell viability loss – ATP luminescence, cytotoxicity control for P. falciparum antimalarial project, primary screen (AID 2303;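 active = inhibition above 50%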;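 note: 0% = DMSO wells and 100% = digitonin-killed cells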); conditions: HepG2 viability, 24-48 h, at 10 µM, stronger effect = higher value
[3] = biological target: L-lactate dehydrogenase (Plasmodium falciparum (isolate CDC / Honduras)) (UniProt Q27743); assay: PfLDH activity inhibition – cell lysate, 3D7 strain, counter-screen for P. falciparum growth inhibition project (AID 2304);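 note: 0% = vehicle and 100% = reference inhibitor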; conditions: P. falciparum 3D7 crude extract, LDH APAD/NBT absorbance; at 2 µM; stronger effect = higher value
Chain of L-lactate dehydrogenase (Plasmodium falciparum (isolate CDC / Honduras)) (Q27743 whole entry, looked up): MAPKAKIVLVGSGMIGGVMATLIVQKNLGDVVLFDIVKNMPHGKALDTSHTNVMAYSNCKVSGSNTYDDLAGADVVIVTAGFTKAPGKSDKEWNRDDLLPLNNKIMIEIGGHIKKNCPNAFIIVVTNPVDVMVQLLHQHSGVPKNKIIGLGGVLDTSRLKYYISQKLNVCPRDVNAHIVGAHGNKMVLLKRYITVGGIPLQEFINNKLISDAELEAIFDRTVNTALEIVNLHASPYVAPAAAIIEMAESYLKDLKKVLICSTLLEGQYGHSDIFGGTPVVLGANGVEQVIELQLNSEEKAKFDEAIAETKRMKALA

[4] = inhibition of 3D7 malaria parasite growth – strain 3D7 (AID 2306);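 note: 0% = DMSO wells and 100% = chloroquine plus artemisinin control wells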; conditions: P. falciparum 3D7 erythrocytic growth, LDH absorbance, 72 h; at 2 µM; stronger effect = higher value
[5] = biological target: Calcium-dependent protein kinase 1 (Plasmodium falciparum (isolate 3D7)) (UniProt P62344); assay: PfCDPK1 kinase inhibitors, biochemical, TCAMS library (AID 1159585; cut-off not given, nearly all actives have IC50 up to about 0.98 µM;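 note: inhibitors leave more ATP so luminescence rises with inhibition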); conditions: recombinant PfCDPK1, Kinase-Glo ATP depletion luminescence
Chain of Calcium-dependent protein kinase 1 (Plasmodium falciparum (isolate 3D7)) (P62344 whole entry, looked up): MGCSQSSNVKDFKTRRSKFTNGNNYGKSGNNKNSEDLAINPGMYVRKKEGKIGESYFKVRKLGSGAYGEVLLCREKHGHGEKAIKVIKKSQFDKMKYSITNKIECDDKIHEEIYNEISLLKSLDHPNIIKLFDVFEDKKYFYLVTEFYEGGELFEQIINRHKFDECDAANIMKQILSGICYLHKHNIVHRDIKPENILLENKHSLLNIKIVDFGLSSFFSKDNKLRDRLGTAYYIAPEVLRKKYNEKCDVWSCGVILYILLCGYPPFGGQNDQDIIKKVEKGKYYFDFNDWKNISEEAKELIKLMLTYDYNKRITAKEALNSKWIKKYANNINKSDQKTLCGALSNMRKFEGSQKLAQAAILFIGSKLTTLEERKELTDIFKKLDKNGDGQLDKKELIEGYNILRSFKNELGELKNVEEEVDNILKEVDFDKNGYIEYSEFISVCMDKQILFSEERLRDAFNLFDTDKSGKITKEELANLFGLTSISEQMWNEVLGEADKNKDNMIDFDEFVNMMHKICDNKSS

[6] = biological target: Plasmodium falciparum protein kinase 6 (PK6, PF3D7_1337100) (UniProt Q8IDW1); assay: PfPK6 kinase inhibitors, biochemical, TCAMS library (AID 1159586); conditions: recombinant PfPK6, Kinase-Glo ATP depletion luminescence
Chain of Plasmodium falciparum protein kinase 6 (PK6, PF3D7_1337100) (Q8IDW1 1-305): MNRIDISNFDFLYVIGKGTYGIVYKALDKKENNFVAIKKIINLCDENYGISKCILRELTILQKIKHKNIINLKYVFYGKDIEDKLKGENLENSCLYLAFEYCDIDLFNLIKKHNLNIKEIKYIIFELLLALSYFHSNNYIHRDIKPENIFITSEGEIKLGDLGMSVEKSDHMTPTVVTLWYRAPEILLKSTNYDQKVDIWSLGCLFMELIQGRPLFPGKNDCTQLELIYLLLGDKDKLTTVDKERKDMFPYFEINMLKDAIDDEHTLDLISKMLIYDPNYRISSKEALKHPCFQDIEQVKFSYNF

[7] = biological target: Protein kinase 7 (PK7), Plasmodium falciparum 3D7 (PF3D7_0213400) (UniProt Q7YTF7); assay: inhibition of Plasmodium PK7 catalytic activity – biochemical, TCAMS antimalarial set, Kinase-Glo luminescence (AID 1159587); conditions: recombinant PfPK7, Kinase-Glo ATP depletion luminescence
Chain of Protein kinase 7 (PK7), Plasmodium falciparum 3D7 (PF3D7_0213400) (Q7YTF7 1-343): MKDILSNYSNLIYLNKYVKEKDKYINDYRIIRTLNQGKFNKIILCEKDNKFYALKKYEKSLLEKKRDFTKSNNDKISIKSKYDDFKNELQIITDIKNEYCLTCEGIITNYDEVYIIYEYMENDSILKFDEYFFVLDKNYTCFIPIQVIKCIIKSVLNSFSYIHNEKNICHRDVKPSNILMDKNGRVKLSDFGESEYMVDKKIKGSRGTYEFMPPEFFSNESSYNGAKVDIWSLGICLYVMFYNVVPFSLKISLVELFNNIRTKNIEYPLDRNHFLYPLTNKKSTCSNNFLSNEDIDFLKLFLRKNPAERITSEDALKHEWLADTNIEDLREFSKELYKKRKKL

[8] = biological target: Calcium-dependent protein kinase 4 (Plasmodium falciparum (isolate 3D7)) (UniProt Q8IBS5); assay: PfCDPK4 kinase inhibitors, biochemical, TCAMS library (AID 1159588; cut-off not given, nearly all actives have IC50 up to about 0.91 µM); conditions: recombinant PfCDPK4, Kinase-Glo ATP depletion luminescence
Chain of Calcium-dependent protein kinase 4 (Plasmodium falciparum (isolate 3D7)) (Q8IBS5 whole entry, looked up): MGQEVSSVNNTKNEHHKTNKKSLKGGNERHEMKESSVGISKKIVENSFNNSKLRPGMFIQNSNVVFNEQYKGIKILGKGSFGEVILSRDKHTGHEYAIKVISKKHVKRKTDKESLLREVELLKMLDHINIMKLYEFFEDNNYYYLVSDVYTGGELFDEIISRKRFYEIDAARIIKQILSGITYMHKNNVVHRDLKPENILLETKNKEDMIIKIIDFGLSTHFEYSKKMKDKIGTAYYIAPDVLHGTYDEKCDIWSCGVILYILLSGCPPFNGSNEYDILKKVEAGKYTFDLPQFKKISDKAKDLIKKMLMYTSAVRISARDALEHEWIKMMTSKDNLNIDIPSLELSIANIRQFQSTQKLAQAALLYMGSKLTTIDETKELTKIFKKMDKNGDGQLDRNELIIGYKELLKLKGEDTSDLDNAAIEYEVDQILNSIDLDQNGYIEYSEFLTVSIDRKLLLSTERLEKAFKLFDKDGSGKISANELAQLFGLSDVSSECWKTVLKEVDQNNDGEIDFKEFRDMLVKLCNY

Structure (SMILES) | growth inhibition [1] | inhibition [2] | inhibition [3] | growth inhibition [4] | outcome [5] | outcome [6] | outcome [7] | outcome [8]
CC(Nc1ccc2c(c1)OCCO2)C(=O)Nc1cc(C(F)(F)F)ccc1N1CCOCC1 (stereo not given) | 70% (active) | -6% | 1% | 98% (active) | inactive | inactive | inactive | inactive
O=C(NC1CC1)C1CCN(Cc2cc3ccccc3n2Cc2ccc(Cl)cc2)CC1 | 96% (active) | 16% | -1% | 95% (active) | inactive | inactive | inactive | inactive
CCNc1cc(C(=O)N[C@@H](Cc2ccccc2Cl)[C@H](O)CNC(C)CCCC(C)C)cc(N2CCCCS2(=O)=O)c1 (stereo not given in full) | 62% (active) | 12% | 2% | 97% (active) | inactive | inactive | inactive | inactive
O=C(C1CC1)N1c2ccccc2CCc2ccccc21 | 57% (active) | 40% | 1% | 98% (active) | inactive | inactive | inactive | inactive
COc1ccc(NC(=O)/C=C/c2ccccc2Cl)cc1OCCN1CCC(N2CCCC2)CC1 | 23% | 22% | -1% | 102% (active) | inactive | inactive | inactive | inactive
O=C(Nc1cccc(CN2CCCN(CC3CC3)CC2)c1)c1ccc(Cl)c(Cl)c1 | 5% | 13% | 4% | 92% (active) | inactive | inactive | inactive | inactive
Cc1cccc2[nH]c(-c3ccc(-c4ccc(CN5CC(C)OC(C)C5)cc4)cc3)nc12 (stereo not given) | 96% (active) | 37% | 3% | 97% (active) | inactive | inactive | inactive | inactive
Cc1ccc2nc(C)cc(NN=Cc3ccccc3Cl)c2c1 | 62% (active) | 6% | -2% | 100% (active) | inactive | inactive | inactive | inactive
COc1ccc2nccc([C@@H](O)CN3CCC(NCc4nc5ccccc5s4)CC3)c2c1 | 5% | 8% | -3% | 93% (active) | inactive | inactive | inactive | inactive
Cn1cncc1C(=O)NC1CCN(c2ccnc(Nc3ccc(F)cc3)n2)C1 (stereo not given) | 83% (active) | 2% | -7% | 97% (active) | inactive | inactive | inactive | inactive
Cc1cc(N(C)C)nc(Nc2ccc(NC(=O)c3ccccc3C)cc2)n1 | 16% | -5% | -2% | 93% (active) | inactive | inactive | inactive | inactive
Cc1cc(N2CCCC2)nc(Nc2ccc(NC(=O)c3ccc(Br)o3)cc2)n1 | 57% (active) | 17% | 0% | 99% (active) | inactive | inactive | inactive | inactive
CC(C)COc1ccc(Cl)cc1Cc1ccc(-c2nc3c(cnc4ccccc43)[nH]2)o1 | 26% | 21% | 1% | 87% (active) | inactive | inactive | inactive | inactive
COc1ccc(CCn2c(=N)c(C(=O)NCc3ccccc3)cc3c(=O)n4cccc(C)c4nc32)cc1 | 37% | 29% | -3% | 102% (active) | inactive | inactive | inactive | inactive
CC(Cc1ccc(NC(=O)c2ccc(CNCc3ccccc3)cc2)cc1)N(CCc1cccc(Cl)c1)C(=O)OC(C)(C)C (stereo not given) | 2% | 16% | -2% | 95% (active) | inactive | inactive | inactive | inactive
Cc1nc2ccc3ccc(CNc4ccc(C(=O)CC(CCC(=O)O)C(=O)O)cc4)cc3c2c(=O)[nH]1 (stereo not given) | 96% (active) | 51% (active) | -1% | 95% (active) | inactive | inactive | inactive | inactive
O=S(=O)(NCCN1CCCC1)c1ccc(-c2ccc(CNCc3ccccc3)cc2)s1 | 17% | 34% | -5% | 94% (active) | inactive | inactive | inactive | inactive
O=C(Nc1ccc(C(F)(F)F)cc1)c1ccc(S(=O)(=O)NC2CCN(CC3CCCCC3)C2)cc1 (stereo not given) | 16% | 33% | 5% | 99% (active) | inactive | inactive | inactive | inactive
COc1ccccc1N1CCN(CCCCNC(=O)c2ccc(NC(=O)c3ccc4ccccc4c3)cc2)CC1 | 18% | 16% | 1% | 97% (active) | inactive | inactive | inactive | inactive
CCCNCc1ccc(-c2ccc(CN(CCOC)C(=O)c3cscn3)cc2)nc1 | 16% | 13% | 2% | 99% (active) | inactive | inactive | inactive | inactive

Structure (SMILES) | growth inhibition [1] | inhibition [2] | inhibition [3] | growth inhibition [4] | outcome [5] | outcome [6] | outcome [7] | outcome [8]
Nc1ccnc(N2CCC(CCOc3cc(C(F)(F)F)nc4c(C(F)(F)F)cccc34)CC2)c1 | 17% | 35% | -1% | 98% (active) | inactive | inactive | inactive | inactive
Clc1ccc(-c2csc3ncnc(Cl)c23)cc1 | 95% (active) | -3% | -6% | 94% (active) | inactive | inactive | inactive | inactive
CCC(=O)N1CCc2cc(Br)cc(S(=O)(=O)N3CC(C)CC(C)C3)c21 (stereo not given) | 84% (active) | 5% | -3% | 85% (active) | inactive | inactive | inactive | inactive
O=C(Nc1ccc2c(c1)CCC2)c1cccc(CN2CCCN(Cc3cccc(O)c3)CC2)c1 | 20% | 10% | 0% | 91% (active) | inactive | inactive | inactive | inactive
CCC[C@@H]([C@@H](Cc1ccc(C)s1)C(=O)N[C@@H](CNC(C)=O)C(=O)Nc1nccs1)N(O)C=O | 96% (active) | -1% | 2% | 97% (active) | inactive | inactive | inactive | inactive
O=C(/C=C/c1cccc(C(F)(F)F)c1)NCCCCCN1CCC(c2c[nH]c3ccccc23)CC1 | 14% | 70% (active) | 0% | 90% (active) | inactive | inactive | inactive | inactive
COc1ccc(-c2ccc(NC(=O)c3ccc(C#N)cc3)cc2)cc1CN1CCNCC1 | 42% | 23% | 0% | 96% (active) | inactive | inactive | inactive | inactive
CN1CCC(NCCS(=O)(=O)c2cccc(Nc3ccc(-c4cccc(F)c4)cn3)c2)CC1 | -3% | 27% | 5% | 99% (active) | inactive | inactive | inactive | inactive
CC(=O)c1nccc(C)c1N | -1% | 10% | 1% | 92% (active) | inactive | inactive | inactive | inactive
CCCNCc1ccc(-c2ccc(CNC3Cc4ccccc4C3)cc2)nc1 | 32% | 23% | 1% | 97% (active) | inactive | inactive | inactive | inactive
CN1CCN(CCCN(Cc2ccc(-c3cccc(CNCc4ccc5c(c4)OCO5)c3)cc2)C(=O)Nc2ccccc2)CC1 | 87% (active) | 51% (active) | -7% | 101% (active) | inactive | inactive | inactive | inactive
CN(Cc1ccc(C#N)cc1)C1CCN(c2cc(NC(=O)c3ccc(F)cc3)ccn2)CC1 | 10% | 24% | -5% | 86% (active) | inactive | inactive | inactive | inactive
CCC[C@@H]([C@@H](CC1CCCCC1)C(=O)N[C@H](C(=O)Nc1nccs1)C(C)(C)SCCNC(=O)OCc1ccccn1)N(O)C=O | 96% (active) | 17% | -5% | 99% (active) | inactive | inactive | inactive | inactive
Cc1cc(=O)c(-c2ccc(Oc3cccc(Cl)c3)cc2)c(C)[nH]1 | 89% (active) | 23% | 0% | 95% (active) | inactive | inactive | inactive | inactive
CNC(=O)C1Cc2c([nH]c3ccc(Cl)cc23)C2(CCN(CCc3ccccc3)CC2)N1 (stereo not given) | 16% | 2% | -2% | 98% (active) | inactive | inactive | inactive | inactive
Cc1cccc2[nH]c(-c3cccc(-c4ccc(NC(=O)c5cccnc5)cc4)c3)nc12 | 45% | 64% (active) | -1% | 100% (active) | inactive | inactive | inactive | inactive
CCCCN(Cc1cc(Cl)c(OCC)c(OC)c1)c1ccc(C(O)(C(F)(F)F)C(F)(F)F)cc1 | 97% (active) | 5% | -6% | 92% (active) | inactive | inactive | inactive | inactive
Cc1ccc2nc(C)cc(NN=CC=Cc3ccccc3)c2c1 | 28% | 0% | 4% | 92% (active) | inactive | inactive | inactive | inactive
Oc1ccc(CCNCCCCNCCc2ccc(Cl)cc2)cc1O | -1% | 33% | -1% | 94% (active) | inactive | inactive | inactive | inactive
Cc1ccc2nc(-c3ccc(C=CC(=O)NCc4ccc(Cl)c(Cl)c4)cc3)[nH]c2c1 | 18% | 5% | -5% | 96% (active) | inactive | inactive | inactive | inactive
